# About 83,000 compounds went through this panel and 20% of them were active in at least one assay; those are over-represented in the sample as a whole.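 Plates (96-well) were seeded with cells, treated with compound at one concentration, and incubated for 48 hours before percent growth was determined.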 Values without a mark were called inactive. How the source made its calls: active means growth percent below 10; inactive means the rest.
# Tested on: MDA-MB-231 breast
# Assay: NCI-60 one-dose screen, 48 h (100 = growth as untreated, 0 = no growth, -100 = all killed)
# Conditions: 10 µM unless noted
row,Compound,growth
1,COc1ccc(OC)c(N(CCN2C(=O)c3ccccc3C2=O)C(=O)CCl)c1,69.7%
2,O=C(NC1CCN(Cc2ccccc2)CC1)c1cc(C(=O)NC2CCN(Cc3ccccc3)CC2)cc(C(=O)NC2CCN(Cc3ccccc3)CC2)c1,90.3%
3,CCOC(=O)c1c(Cl)c2c(n1Cc1ccccc1)-c1oncc1CCC2,64.4%
4,O=C(/C=C/c1ccccn1)c1ccc(OCc2nnc(-c3ccc(Cl)cc3)o2)cc1,33.4%
5,CSc1nc2c(c(=O)n1C)N=C1c3ccccc3C(=O)C1C(c1ccccc1)N2 (stereo not drawn),82.8%
6,CC/C=C\C[C@H](O)C/C=C1/C(=O)C=C[C@@H]1C/C=C\CCCC(=O)OCCS(=O)(=O)c1ccccc1,40.2%
7,Cc1cc(Nc2ccc(OCc3ccccc3)cc2)nc2cc(O)ccc12,37.7%
8,CSc1nc2c(c(=O)[nH]1)N=C1c3ccccc3C(=O)C1C(c1ccc(F)cc1)N2 (stereo not drawn),93.3%
9,CCOc1ccccc1CN1CCc2nc3cc(C(C)(C)C)[nH]n3c(=O)c2C1,92.3%
10,O=C(NC(=S)Nc1cccc(NC(=S)NC(=O)c2ccccc2)c1)c1ccccc1,56.7%
11,CCOC(=O)c1c2c(n3cccc(Cl)c13)C(=O)c1ncccc1C2=O,24.9%
12,O=C(NN1C(=O)CSC1c1ccc(Cl)cc1)c1[nH]c2ccc(F)cc2c1-c1ccccc1 (stereo not drawn),63.4%
13,COc1ccc(-n2c(C(O)c3ccccc3)nn(CN3CCOCC3)c2=S)cc1 (stereo not drawn),97.6%
